Consider 35 compounds from PubChem BioAssay (NCI).

The panel holds about 83,000 compounds, 20% with a hit somewhere; the sample as a whole holds those more often.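 The endpoint reported here, percent growth, reads 100 for growth as untreated, 0 for no net growth and -100 for all cells dead.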 Activity calls are given as the source filed them. The calls were made as follows: active = growth percent below 10; inactive = the rest.

This assay deals with BT-549 breast. In words: NCI-60 one-dose screen, 48 h (100 = growth as untreated, 0 = no growth, -100 = all killed). As to conditions: 10 µM unless noted.
Consider `CN(C)C(CNc1oc(-c2cccc3ccccc23)nc1C#N)c1ccco1` (stereo not given), for which the growth was 91.4% (inactive).
`COc1cc(C(C)c2ccc3c(ccn3C)c2)cc(OC)c1OC` (stereo not given): the growth is 12.7% (inactive).
Regarding `COC(=O)/C=C1\SC(=Nc2cccc(Cl)c2)N(CCc2c[nH]c3ccccc23)C1=O`, the growth is 44.8% (inactive).
Take `Nn1c(SCC(=O)Nc2ccc(Cl)cc2)nnc1-c1cc(F)c(Cl)cc1Cl`: the growth is 114% (inactive).
Regarding `Cc1nc2sc(C(=O)Nc3ccccc3)c(N)c2cc1C(C)O` (stereo not given), the growth is 74.3% (inactive).
Turning to `CC1(C)[C@@H](O)CC[C@]2(C)[C@H]3CC[C@@H]4[C@H]5[C@H](c6cn(-c7ccccc7)nn6)CC[C@]5(CO)CC[C@@]4(C)[C@]3(C)CC[C@@H]12`, the growth was 80% (inactive).
The same measure for `Cc1ccccc1NC(=O)c1sc2nc(C)c(C(C)O)cc2c1N` (stereo not given): 57.8% (inactive).
For `c1ccc(-c2n(Cc3ccc4ccccc4n3)cc[n+]2Cc2ccc3ccccc3c2)cc1`, the growth was 3.57% (active).
Turning to `CCOCc1cc(C(C)(C)C)ccc1O`, the growth was 104% (inactive).
In the case of `CN1C(=O)c2cc(Cl)nc3c(NC(=O)c4cccc(Cl)c4)c(Cl)c(NC(=O)c4cccc(Cl)c4)c1c23`, the growth was -8.59% (active).
The value for `COc1cccc(NC(=O)Nc2ccc(Oc3ncnc4[nH]c(C)c(C)c34)cc2)c1` was 99.6% (inactive); that for `COc1ccc2nc(-c3ccc(Cl)cc3)cc(C(=O)N3N=C(c4ccc(N)cc4)CC3c3ccccc3)c2c1` (stereo not given) was 44% (inactive).
On to `Cc1cc(C)c(NC(=O)c2sc3nc4c(cc3c2N)CCCCCC4)c(C)c1`, for which the growth is 53.6% (inactive).
The value for `COCCOCCOCc1n(Cc2ccc3ccccc3c2)c2ccccc2[n+]1Cc1ccc2ccccc2c1` was 1.44% (active); that for `Nc1ccc(C(=O)Nc2cccc(C(=O)Nc3ccc4c(O)c(N=Nc5ccc(N=Nc6ccc(S(=O)(=O)O)cc6)cc5)c(S(=O)(=O)O)cc4c3)c2)cc1` was 111% (inactive).
For `COC(=O)c1oc2c(C(=O)/C=C/c3ccc(OC)cc3)c(OCCCN3CCCCC3)ccc2c1C`, the growth was 22.9% (inactive).
The value for `c1ccc(-c2n(Cc3ccc4ccccc4n3)cc[n+]2Cc2ccc3ccccc3n2)cc1` was 28% (inactive).
Turning to `Nc1ccccc1NS(=O)(=O)c1ccc(Cl)cc1`, the growth is 101% (inactive).
Take `O=C(CCc1nnc2sc(OCc3ccccc3)nn12)c1nc2ccc([N+](=O)[O-])cc2[nH]1`: the growth was 102% (inactive).
As for `CCCCc1ccc(N=Nc2ccc(OCC[N+](C)(C)C)cc2)cc1`, the growth was 56.4% (inactive).
Consider `COc1cc(NC(=O)Nc2cnc(Nc3ccc(N4CCOCC4)cc3)nc2Oc2ccc(F)cc2)cc(OC)c1`, for which the growth is 98.2% (inactive).
The value for `COc1ccc(-c2cc(-c3nnc(SCC(=O)Nc4ccc(/C(C)=N\O)cc4)n3-c3ccccc3)c3cc(OC)ccc3n2)cc1` was 63.7% (inactive); that for `CCSc1nc(Cl)c(C#N)c(-c2ccc(F)cc2)n1` was 103% (inactive); that for `O=c1c2ccccc2n(CC(O)CN2CCCC2)c2c(Br)cccc12` (stereo not given) was 92.2% (inactive).
`C#CCN(CCCOc1ccc(Cl)cc1Cl)CCCSC(=O)CCCCCN1/C(=C\C=C2/CCCC(/C=C/C3=[N+](CCCCCC(=O)[O-])c4ccccc4C3(C)C)=C2Cl)C(C)(C)c2ccccc21`: the growth was -34.2% (active).
As to `COc1ccc2nc(-c3ccc(OC)c(OC)c3)cc(-c3nnc(SCC(=O)Nc4ccc(/C(C)=N\O)cc4)n3-c3ccccc3)c2c1`, the growth was 56.4% (inactive).
In the case of `COc1ccc(C(=S)c2cc(OC)c(OC)c(OC)c2)cc1OC(=O)CCl`, the growth was 12.1% (inactive).
The same measure for `CCCCc1n(Cc2ccc3ccccc3n2)cc[n+]1Cc1ccc2ccccc2c1`: -16.9% (active).
The value for `CN(CCC#N)C(=O)Nc1ccccc1` was 102% (inactive); that for `CCn1cc(C(=O)O)c(=O)c2cc(F)c(N3CCN(CC(=O)Nc4ccc(/C(C)=N/OC)cc4)CC3)cc21` was 92.5% (inactive).
In the case of `COc1ccc2c(c1)C1(C(=O)N2)C(C#N)=C(c2ccccc2)Nc2c1c(-c1ccccc1)nn2-c1ccccc1` (stereo not given), the growth is 84.5% (inactive).
The value for `O=C(CCc1nnco1)c1nc2ccc([N+](=O)[O-])cc2[nH]1` was 106% (inactive); that for `Nc1c(C(=O)Nc2cccc3ccccc23)sc2nc3c(cc12)CCCCC3` was 12.6% (inactive); that for `C[C@]12CC[C@@H]3c4ccc(O)cc4CC[C@H]3[C@@H]1C[C@H](O)C2` was 79.1% (inactive).
For the compound `C(=C\c1cn(-c2ccccc2)nc1-c1ccccc1)/c1nnc(-c2c[nH]c3ccccc23)o1`, the growth is 81% (inactive).
